# Source: ChEMBL document CHEMBL4513141, “CO-ADD screening of NIH (USA) - Clinical Collection” (2021)
# Results with a measured potency or affinity are listed apart.
# Key:
# Klebsiella pneumoniae = conditions: Concentration 20 uM; ASSAY_TEST Inhibition of Bacterial Growth; detection method Absorption (OD600); MEDIA CAMHB; plate type 384well; NBS; CORNING #3640; time 18 hr
# Candida albicans = conditions: 20 µM
# Cryptococcus neoformans = conditions: Concentration 20 uM; ASSAY_TEST Inhibition of Fungal Growth; detection method Resazurin; Absorption (OD600-OD570); plate type 384well; NBS; CORNING #3640
SMILES,Inhibition (Klebsiella pneumoniae),Inhibition (Candida albicans),Inhibition (Cryptococcus neoformans)
CC1=C(CC(=O)O)c2cc(F)ccc2/C1=C\c1ccc([S+](C)[O-])cc1 (centres undefined),14.02%,3.98%,-1.21%
C#C[C@]1(O)CC[C@H]2[C@@H]3CCC4=CC(=O)CC[C@@H]4[C@H]3CC[C@@]21CC [LEVONORGESTREL],13.61%,3.12%,2.67%
O=C1c2c(O)cc(O)cc2O[C@H](c2ccc(O)c(O)c2)[C@H]1O [(+)-TAXIFOLIN],12.56%,3.72%,-3.68%
CCOC(=O)c1ccc(OC(=O)CCCCCN=C(N)N)cc1.CS(=O)(=O)O,15.95%,3.2%,-7.27%
CC(CCc1ccccc1)NCC(O)c1ccc(O)c(C(N)=O)c1.Cl (centres undefined) [LABETALOL HYDROCHLORIDE],19.39%,4.68%,-9.04%
CN1CCC(=C2c3ccccc3CC(=O)c3sccc32)CC1.O=C(O)/C=C/C(=O)O [KETOTIFEN FUMARATE],1.04%,3.18%,-3.16%
COC1=CC(=O)C[C@@H](C)[C@]12Oc1c(Cl)c(OC)cc(OC)c1C2=O [GRISEOFULVIN],11.08%,3.42%,-0.94%
CCCNCC(O)COc1ccccc1C(=O)CCc1ccccc1 (centres undefined) [PROPAFENONE],6.97%,0.01%,-5.76%
